The full list was thinned out, with hits kept by preference.
PglD inh: C. jejuni PglD acetyltransferase inhibitors, primary screen, biochemical, DTNB colorimetric, single point; inhibition, % at 12.5 µM; purified PglD enzyme, DTNB colorimetric CoA detection; hit rate 0.098% among 360,000; UDP-N-acetylbacillosamine N-acetyltransferase PglD (Campylobacter jejuni); in the data active = inhibition above about 16%, passing the limit was not always enough; inconclusive = no clear call, values can overlap the other calls
CendR NRP1 mod: modulators of CendR peptide binding to NRP-1, primary screen, biochemical, fluorescence polarization, uHTS | AID 602438, 2012 | hit rate 0.85% among 360,000 | FAM-RPARPAR peptide binding to NRP-1 | Neuropilin-1 (Homo sapiens), O14786 | inhibition, % at 25 µM;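 active = inhibition or corrected inhibition above about 18%, plus a signal ratio from 0.5 to 1.5, limit read from the data, passing the limit was not always enough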
PDI inh: inhibitors of human PDI, primary screen, biochemical, turbidity, single point, plate reader. PDI insulin aggregation turbidity, A650, 90 min. Protein disulfide-isomerase (Homo sapiens), P07237. inhibition, % at 10 µM. hit rate 0.052% among 350,000;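 active = mean inhibition across replicates of 30% or more, whatever share of single replicates reach that level; inconclusive = mean inhibition below 30% while every single replicate reaches 30%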
Target sequence (P07237 whole entry, looked up): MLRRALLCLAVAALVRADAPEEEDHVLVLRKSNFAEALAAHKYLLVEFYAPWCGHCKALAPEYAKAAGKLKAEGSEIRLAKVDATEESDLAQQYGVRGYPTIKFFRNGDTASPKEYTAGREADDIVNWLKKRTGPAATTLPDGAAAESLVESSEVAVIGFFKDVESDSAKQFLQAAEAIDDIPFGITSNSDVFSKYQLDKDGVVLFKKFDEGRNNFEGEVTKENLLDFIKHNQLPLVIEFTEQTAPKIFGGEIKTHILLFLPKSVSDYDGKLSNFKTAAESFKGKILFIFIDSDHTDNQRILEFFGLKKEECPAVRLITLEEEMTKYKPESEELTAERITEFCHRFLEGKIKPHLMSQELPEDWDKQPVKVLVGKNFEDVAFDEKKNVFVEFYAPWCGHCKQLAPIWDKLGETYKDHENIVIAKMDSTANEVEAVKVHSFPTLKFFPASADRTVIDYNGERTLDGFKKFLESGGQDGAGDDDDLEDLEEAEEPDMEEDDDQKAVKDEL
ARNT TACC3 PPI: disruptors of ARNT/TACC3 protein interaction, primary screen, biochemical, AlphaScreen, single concentration | Transforming acidic coiled-coil-containing protein 3 (Homo sapiens), Q9Y6A5 | AlphaScreen His-ARNT PAS-B/GST-TACC3 binding, luminescence; TACC3 fragment carries E629A point mutation | inhibition, % at 9.99 µM | hit rate 0.66% among 390,000 | AID 623870, 2012;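 active = mean inhibition of replicates at least 50% and at least half of replicates each reaching 50%; inconclusive = half or more replicates reach 50% but mean below 50%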;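 note: 0% = complete ARNT plus TACC3 wells and 100% = ARNT alone without TACC3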
ALR H2O2 inh: inhibitors of human ALR sulfhydryl oxidase, primary screen, biochemical, H2O2 detection, HRP-luminol luminescence, single point. FAD-linked sulfhydryl oxidase ALR (Homo sapiens), P55789. purified ALR, DTT oxidation. inhibition, % (concentration not given with the values). hit rate 3.8% among 290,000. AID 485317, 2010;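 active = mean replicate inhibition above about 79%, with every replicate also reaching it, limit read from the data; inconclusive = only one of the two criteria met; inactive = mean below limit and not every replicate reaching it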
Target sequence (P55789 whole entry, looked up): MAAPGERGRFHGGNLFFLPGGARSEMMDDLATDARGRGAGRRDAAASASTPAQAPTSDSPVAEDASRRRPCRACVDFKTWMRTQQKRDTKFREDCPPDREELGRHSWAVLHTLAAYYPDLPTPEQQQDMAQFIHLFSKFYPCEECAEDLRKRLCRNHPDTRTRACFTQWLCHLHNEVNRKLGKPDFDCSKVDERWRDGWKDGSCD
ERp5 inh: inhibitors of ERp5-driven insulin aggregation, primary screen, biochemical, turbidity, absorbance 650 nm, single point | Protein disulfide-isomerase A6 (Homo sapiens), Q15084 | 90 min | inhibition, % at 9.99 µM | hit rate 0.05% among 350,000 | AID 651711, 2012;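 active = mean replicate inhibition above about 25%, with every replicate also reaching it, limit read from the data, passing the limit was not always enough; inconclusive = only one of those two criteria met; inactive = neither criterion met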
* = called active by the depositor; ? = inconclusive; . = not tested or not shown.

SMILES | PglD inh | CendR NRP1 mod | PDI inh | ARNT TACC3 PPI | ALR H2O2 inh | ERp5 inh
COc1cc(OC)c(C(=O)OCC(=O)Nc2cc(C)on2)cc1OC | . | 35.9* | 14.3 | -9.0 | 11.9 | -1.3
O=C(O)c1cccc(N2C(=O)c3cccc4cccc(c34)C2=O)c1 | -1.6 | -5.4 | 4.7 | -4.2 | -1.1 | 2.7
Cc1ccc(NCc2nc3ccccc3n2C)c(C)c1 | -2.0 | -2.7 | -3.9 | 10.7 | 97.5* | -1.1
CCCCNC(=O)c1onc(CSc2ccccc2)c1C(=O)O | -2.1 | -2.2 | 3.0 | . | 19.2 | -1.3
C[C@H](CO)N1C[C@H](C)[C@H](CN(C)Cc2ccc3c(c2)OCO3)Oc2ccc(NS(=O)(=O)c3cccs3)cc2C1=O | 9.0 | . | . | -1.1 | . | -1.2
CCCC(=O)Nc1ccc2c(c1)OC[C@@H](C)NC[C@H](C)[C@H](OC)CN(C)C2=O | -2.1 | . | . | 3.5 | . | 3.5
Cc1ccc(NC(=O)C(C)N2C(=O)C3CC=C(Cl)CC3C2=O)cc1 (centres undefined) | -0.8 | 13.0 | -11.2 | -24.7 | -6.9 | .
CCNc1ccc(S(=O)(=O)N(C)C)cc1NCC(=O)Nc1ccccc1Cl | -10.1 | 10.1 | 3.0 | 1.3 | 98.7* | -2.0
CCOC(=O)Cc1csc(NC(=O)CSc2nnc(-c3ccc(NS(=O)(=O)CC)cc3)o2)n1 | -0.3 | -4.6 | -3.2 | 2.6 | 97.9* | .
C[C@H](CO)N1C[C@H](C)[C@@H](CN(C)Cc2cncnc2)Oc2cc(C#C[C@@H](C)O)ccc2S1(=O)=O | -4.2 | . | . | -2.6 | . | .
O=C1N/C(=C/c2cccn2-c2ccc(F)cc2)C(=O)N1Cc1ccccc1F | . | 42.9* | 5.4 | . | 9.6 | .
CCOC(=O)CC(=O)CSc1nc2c(sc(=S)n2-c2ccc(OCC)cc2)c(=O)[nH]1 | -3.6 | 2.4 | 0.7 | -0.4 | 96.5* | 0.3
CC(=O)Nc1ccc(OCC(O)CN2CCN(c3cccc(Cl)c3)CC2)cc1 (centres undefined) | -3.4 | -4.8 | -4.9 | 8.1 | 98.8* | .
CNC(=O)C[C@H]1CC[C@@H]2[C@H](COc3ccc(NC(=O)Cc4cccs4)cc3C(=O)N2C)O1 | 0.3 | . | . | -6.2 | . | .
CC(C)(C)OC(=O)N[C@H](C(=O)OC(C)(C)C)c1ccccc1 | 0.7 | 36.2* | -3.1 | -0.4 | -0.7 | -0.9
Cc1cc(C)c(C(N)=O)c(SCC(=O)c2ccc(Cl)cc2)n1 | -1.5 | 7.0 | -0.6 | 0.8 | 17.6 | -4.8
COc1cc(/C(C)=N/NC(=O)CSc2nnc(C)s2)ccc1O | 3.4 | -12.2 | -2.4 | 7.8 | 94.5* | 2.4
CCN(CC)c1ccc(/C=C(/C#N)C(=O)NC(C)C)o1 | -2.3 | -37.8 | 4.4 | 3.7 | 98.8* | 4.9
COc1cc(/C=C/c2ccc(O)cc2)cc(OC)c1 | -6.4 | -16.6 | . | 15.9 | 80.0* | 4.4
Cc1nnc(SCC(=O)Nc2ccc(Br)cn2)[nH]c1=O | 4.8 | -3.5 | -2.1 | -1.1 | 98.9* | .
COc1ccc(/C(C)=N/NC(=O)c2ccncc2)cc1 | -2.8 | -3.4 | 12.7 | 46.9* | . | 4.2
C=CCN1Cc2ccccc2[C@H]2OC(c3ccc(OCCCO)cc3)=N[C@@]2(CCC(=O)OC(C)(C)C)C1=O | -4.6 | . | . | -1.7 | . | 0.4
O=C1C=C(c2ccc(Oc3ccccc3)cc2)C[C@@H](c2ccc(Cl)cc2)C1 | -0.6 | 32.3* | -2.0 | -3.4 | -4.1 | 0.3
Cc1nnc(NS(=O)(=O)c2ccc(N=Nc3ccc(N)nc3N)cc2)s1 | -5.0 | 3.9 | -5.5 | 56.8* | . | 8.2
CCCNC(=O)N(C)C[C@@H]1Oc2ncc(C3=CCCCC3)cc2C(=O)N([C@@H](C)CO)C[C@@H]1C | 3.6 | . | . | . | . | 0.1
SMILES | PglD inh | CendR NRP1 mod | PDI inh | ARNT TACC3 PPI | ALR H2O2 inh | ERp5 inh
Cc1cc(C)c2nc(N3C(=O)C(O)=C(C(=O)c4ccco4)C3c3cccc(O)c3)sc2c1 (centres undefined) | 4.0 | -75.2 | 0.2 | -7.7 | 99.2* | -5.7
CCC(=O)N1[C@@H](CO)[C@H](c2ccc(-c3ccc(C#N)cc3)cc2)C12CN(C(C)=O)C2 | . | . | . | . | . | 5.2
O=C(Nc1ccccc1)N1CCCCN2[C@H](CO)[C@H](c3ccc(C#CC4CC4)cc3)[C@H]2C1 | -6.7 | . | . | 10.0 | . | 2.2
CC(=O)c1ccc(OCC(=O)N(C)CC(=O)Nc2ccc(N3CCOCC3)cc2)cc1 | -3.0 | 8.9 | 3.0 | 1.4 | 18.4 | 0.4
CSCCC1NC(=O)C(C(C)=NNC(N)=O)=C1O (centres undefined) | . | 9.2 | 7.8 | 74.2* | . | -1.3
Cc1ccnc(NC(=O)CCC(=O)N(CC(=O)NC2CCCCC2)Cc2ccccc2)c1 | . | 31.0* | -2.4 | 3.1 | -0.9 | 0.7
O=C(NCc1ccccn1)c1ccc(NS(=O)(=O)c2ccccc2)cc1 | 5.6 | 22.1* | 10.2 | 2.8 | -5.5 | 0.1
CC1CC(C)CN(S(=O)(=O)c2cccc3cccnc23)C1 (centres undefined) | -0.9 | 0.2 | -5.9 | -8.3 | 91.6* | 9.1
COCCNC(=O)C1CC(c2ccc(F)cc2)=NO1 (centres undefined) | . | 8.7 | 15.3 | -4.8 | -12.4 | .
CCOC(=O)N1CCC(NC(=O)CS(=O)(=O)Cc2nc(-c3ccc(OC)cc3)oc2C)CC1 | 0.3 | -8.1 | -6.5 | 0.8 | -0.8 | -0.3
Cc1ccc(S(=O)(=O)NC(C)C(c2cccs2)N2CCN(c3ccccc3)CC2)cc1 (centres undefined) | 2.7 | -8.1 | . | 2.0 | . | -9.8
COc1ccc(Cc2nnc(N/N=C/c3ccc(O)cc3O)[nH]c2=O)cc1OC | . | -0.6 | 5.8 | 62.2* | . | -0.9
c1cncc(-c2ccc3ncnc(NCc4ccc5c(c4)OCO5)c3c2)c1 | 4.4 | 15.7 | -2.1 | 2.3 | -2.7 | -1.9
C[C@@H](C(=O)Nc1ccc(SC(F)F)cc1)N1C(=O)C2CCCCC2C1=O (some centres undefined) | -1.8 | 21.6* | -3.8 | -3.4 | 90.3* | 3.0
CC(=O)Nc1ccc(S(=O)(=O)Nc2cccc3[nH]ncc23)cc1 | . | -4.2 | 10.8 | -4.8 | -10.2 | 2.6
COc1ccc(NC(=O)N(C)C[C@H]2OCc3ccccc3-c3ccccc3C(=O)N([C@@H](C)CO)C[C@@H]2C)c(OC)c1 | -2.6 | . | . | . | . | 6.3
CC1(C(=O)NCC2CC2)Cc2c(-c3cccc(C(F)(F)F)c3)ccnc2O1 (centres undefined) | -10.3 | 34.6* | -3.9 | . | . | -4.4
C[C@@H]1CN([C@@H](C)CO)C(=O)Cc2cc(N(C)C)ccc2O[C@H]1CN(C)CC1CC1 | 2.8 | . | . | -4.8 | . | -1.5
COc1cc(/C=N/NC(=O)c2ccc(=O)[nH]n2)ccc1O | . | -0.2 | 8.6 | 0.7 | 99.3* | .
COc1cccc(S(=O)(=O)Nc2ccc3c(c2)[C@H]2C[C@@H](CC(=O)NCc4ccccc4F)O[C@@H](CO)[C@H]2O3)c1 | -2.9 | . | . | -1.0 | . | -4.3
O=C(O)CCc1c(C(=O)O)[nH]c2ccccc12 | -0.9 | 2.3 | 2.1 | -14.7 | -6.1 | .
CCC(=O)N(C)C[C@@H]1Oc2cc(/C=C/c3ccccc3)ccc2S(=O)(=O)N([C@H](C)CO)C[C@@H]1C | -0.1 | . | . | -0.2 | . | -3.0
COc1cc(/C=C2/NC(=O)N(Cc3ccccc3F)C2=O)ccc1O | . | 3.9 | -1.3 | 0.1 | 99.0* | 19.6

Compound activity from PubChem BioAssay.
